Assay outcomes deposited in PubChem by National Center for Advancing Translational Sciences (NCATS).
NPC1 promoter act – NPC1 promoter activation. Huh7 NPC1 promoter luciferase reporter, 24 h. AID 485313. Potency, µM (top dose mostly 9.22 µM), actives largely listed as activators. 2.4% of 320,000 active; note: nearly all actives have a fitted effect of over 60% in size
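Huh7 cells stably carrying NPC1 promoter–luciferase, plated in Opti-MEM with 10% FBS for 2 h, were exposed to compound in DMSO for 24 h at 37 °C; luciferase reagent was added for 10 min and luminescence read.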
SMN2 splice up – enhancers of SMN2 splice variant expression; HEK293 SMN2-luciferase splicing reporter, luminescence, 30-36 h; Potency, µM (top dose mostly 46.1 µM), usual class: activators; 2.8% of 210,000 active; AID 1458; note: nearly all actives have a fitted effect of over 55% in size
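qHTS luciferase splicing reporter: luminescence rises when SMN2 exon 7 is included in transfected HEK293 cells. Compound exposure lasted 30-36 h at 37C, with 4.5 mM final sodium butyrate as control, followed by a ONE-Glo read.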
FLuc counter – inhibits or activates purified firefly luciferase, miR-21 counter-screen; P08659; purified FLuc, Km substrates, luminescence inhibition; Potency, µM (titrated, usually from 57.5 µM), most hits filed as inhibitors; 6.9% of 360,000 active; AID 588342; note: nearly all actives have a fitted effect of over 55% in size
Target sequence (P08659 whole entry, looked up): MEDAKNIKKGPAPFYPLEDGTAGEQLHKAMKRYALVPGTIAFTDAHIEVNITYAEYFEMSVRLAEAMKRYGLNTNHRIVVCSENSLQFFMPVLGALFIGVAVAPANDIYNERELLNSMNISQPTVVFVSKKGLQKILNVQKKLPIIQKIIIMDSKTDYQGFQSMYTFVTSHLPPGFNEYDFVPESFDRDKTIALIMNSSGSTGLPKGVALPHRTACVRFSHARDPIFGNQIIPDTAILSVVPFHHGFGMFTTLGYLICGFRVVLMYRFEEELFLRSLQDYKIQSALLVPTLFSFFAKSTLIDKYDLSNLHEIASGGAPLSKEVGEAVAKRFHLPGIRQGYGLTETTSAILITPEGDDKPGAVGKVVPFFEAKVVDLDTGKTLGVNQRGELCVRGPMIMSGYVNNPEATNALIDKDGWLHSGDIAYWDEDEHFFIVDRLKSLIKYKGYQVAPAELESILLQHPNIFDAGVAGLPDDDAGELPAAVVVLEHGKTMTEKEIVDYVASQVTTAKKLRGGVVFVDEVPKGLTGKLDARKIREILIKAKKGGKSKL
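Purified P. pyralis luciferase, 10 nM final, with Km-level 10 uM D-luciferin and 10 uM ATP in 50 mM Tris acetate pH 7.5, 10 mM Mg acetate, 0.01% Tween-20, 0.05% BSA; 6-point qHTS titration about 60 µM downward; luminescence read.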
Rab9 promoter act – Rab9 promoter activation; 2.8% of 320,000 active; Potency, µM (titrated, usually from 9.22 µM), hits mostly activators; Huh7 Rab9 promoter-luciferase reporter, luminescence, 24 h; AID 485297; note: nearly all actives have a fitted effect of over 60% in size
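Cell-based reporter: Huh7 stable for Rab9 promoter-driven luciferase, plated in reduced-serum medium with 10% FBS at 1500 cells/well, compound-treated 24 h at 37 °C, luminescence read after 10 min reagent.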
ELG1 genotox – inducers of genotoxicity in HEK293T ELG1-luciferase cells. 1.3% of 330,000 active. HEK293T ELG1-luciferase reporter, luminescence, 16 h. Potency, µM (series often up to 46 µM), hits mostly activators; note: nearly all actives have a fitted effect of over 60% in size
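Step 1: seed 2,000 HEK293T ELG1-luciferase cells per well. Step 2: add compound or DMSO, incubate 16 hr at 37 °C. Step 3: ONE-Glo, 30 min at room temperature, read luminescence.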
Luc counter – Kinase-Glo luciferase inhibition (counter-screen) | Kinase-Glo luciferase, ATP luminescence, 8 min | Q27757 | AID 1379 | 0.28% of 200,000 active | Potency, µM (doses to about 38.3 µM), usual class: inhibitors; note: nearly all actives have a fitted effect of over 60% in size
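Kinase-Glo luciferase light output from ATP and luciferin was measured with 10 uM ATP, within the enzyme's linear range. Buffer: 50 mM imidazole pH 7.2, 50 mM KCl, 7 mM MgCl2, 0.01% Tween 20, 0.05% BSA; luminescence read after 8 min at ambient temperature.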
A number is an active result; n = inactive; u = inconclusive; x = not tested or not shown. Only some compounds are listed: those with a hit (about 7.5% of all), similar ones and a draw of the others. Calls come from the whole dose curve; as a rule, active = well fitted curve in the direction sought with a large enough effect; inconclusive = small, poorly fitted or top-dose-only effect, or another doubt; inactive = no such curve, though single readings can be large; an effect the other way counts as inactive or inconclusive.

SMILES	NPC1 promoter act	SMN2 splice up	FLuc counter	Rab9 promoter act	ELG1 genotox	Luc counter
COc1ccc(Nc2ncnc3c2nc2n3CCCCC2)cc1	x	x	16.9µM	x	x	x
COc1ccc(N2CCN(C(CNS(=O)(=O)c3c(C)cc(C)cc3C)c3ccco3)CC2)cc1 (centres undefined)	x	x	n	x	x	x
COc1cc(/C=C2\SC(=S)N(NS(=O)(=O)c3ccc(C)cc3)C2=O)ccc1O	n	x	21µM	n	n	x
CCN(CC)C(=O)CSc1nc(N)c2c3c(sc2n1)CC(C)CC3 (centres undefined)	n	n	1.9µM	n	n	n
COc1cccc2c1C(=O)c1ccc3ccccc3c1C2=O	n	16µM	1.9µM	u	13µM	n
O=C(NC(Cc1ccccc1)C(=O)O)c1cccnc1Cl (centres undefined)	n	x	n	n	n	x
CCN(CC(=O)Nc1c(F)cccc1F)C(=O)COc1ccc2c(c1)CCC2	n	x	n	n	n	x
COC(=O)c1cccc(OC(N)=O)c1	n	n	n	n	n	n
Cc1cc2[nH]c(=O)c3ccccc3n2n1	n	n	n	n	n	n
O=C(N/N=C/c1ccccc1)c1ccc2c(c1)OCO2	0.56µM	x	u	0.4µM	u	x
C=CCC(C)(O)/C=C/c1ccccc1 (centres undefined)	x	n	x	x	x	n
COc1cc(SC)ccc1C(=O)Nc1cc(C)c(OCC(=O)N2CCOCC2)c(C)c1	n	x	6µM	n	n	x
COC(=O)c1cc(=O)c(O)c2c(O)c(O)ccc2c1	x	n	x	x	x	n
COC(=O)c1ccc(NC(=O)Cn2c(=O)oc3ccccc32)cc1	x	n	n	x	x	x
COc1cc(NC(=O)c2cc3ccccc3o2)ccc1NC(=O)c1ccco1	n	x	n	n	n	x
Cc1csc(NC(=O)/C=C/c2ccco2)n1	n	15.8µM	6.75µM	2.82µM	u	n
O=C(Oc1ccc(Oc2ccccc2)cc1)N1CCC(O)CC1	u	x	17µM	u	u	x
Cc1cc(C)cc(NS(=O)(=O)c2c(C)nc3scc(C)n3c2=O)c1	x	n	n	x	x	x
COC(=O)c1cnc(SCc2ccc(Cl)cc2)n1C	n	x	u	u	n	n
COc1ccc(NC(=O)c2cc3ccccc3o/c2=N\NS(=O)(=O)c2ccc(C)cc2)cc1	1µM	x	n	0.45µM	u	x
COc1ccc(NC(=O)CSc2nccn2Cc2ccco2)cc1	2.5µM	x	24µM	3.5µM	16µM	x
O=C(CSc1nnc(-c2cccnc2)o1)Nc1ccccc1Br	n	x	n	n	n	x
c1ccc(Nc2ccnc(Nc3ccccc3)n2)cc1	2.5µM	x	1.9µM	u	u	x
N/C(=N\OC(=O)c1ccccc1Cl)c1ccccc1	3.2µM	11µM	0.38µM	3.2µM	u	u
O=C(Nc1cccnc1)c1cn(-c2ccccc2)nc1-c1cccs1	n	n	3.01µM	n	n	n
SMILES	NPC1 promoter act	SMN2 splice up	FLuc counter	Rab9 promoter act	ELG1 genotox	Luc counter
COc1ccc(-n2c(CCC(=O)O)ccc2-c2ccc(F)cc2)c(OC)c1	n	x	n	n	n	x
COc1ccccc1C(=O)NCCC(=O)NC1CCC(C)CC1 (centres undefined)	u	x	13µM	4µM	u	x
COc1cccc(/C=C/C(=O)OCC(=O)Nc2ccc(Cl)c(S(=O)(=O)N(C)C)c2)c1OC	n	n	13.5µM	n	n	n
CN1CCN(c2ccc(-c3cccc(NC(=O)COc4ccc(Cl)cc4)c3)nn2)CC1	2.8µM	x	1.1µM	2µM	2.1µM	x
O=C(CSc1nc2ccccc2[nH]1)Nc1ccc2c(c1)OCCO2	n	n	8.5µM	u	n	n
O=C(/C=C\Nc1cccc(F)c1)c1ccc2c(c1)OCO2	0.316µM	x	0.12µM	u	0.146µM	x
